The values that follow come from ChEMBL document CHEMBL3433997, “St. Jude Leishmania screening dataset” (2016).

Usually inhibition stands for the relative decrease from the control value, in per cent.

What all share (format): functional
For assay [1], the target named is Solute carrier family 2, facilitated glucose transporter member 1 (Homo sapiens) (UniProt P11166). Description: ST_JUDE_LEISH: Cytotoxicity at 2uM final concentration against transgenic Leishmania Mexicana promastigotes LmGLUT1 that are glucose transport deficient and complemented with the human glucose transporter GLUT1. Activity is measured by DNA content using SYBR green in vitro.
Chain of Solute carrier family 2, facilitated glucose transporter member 1 (Homo sapiens) (P11166 whole entry): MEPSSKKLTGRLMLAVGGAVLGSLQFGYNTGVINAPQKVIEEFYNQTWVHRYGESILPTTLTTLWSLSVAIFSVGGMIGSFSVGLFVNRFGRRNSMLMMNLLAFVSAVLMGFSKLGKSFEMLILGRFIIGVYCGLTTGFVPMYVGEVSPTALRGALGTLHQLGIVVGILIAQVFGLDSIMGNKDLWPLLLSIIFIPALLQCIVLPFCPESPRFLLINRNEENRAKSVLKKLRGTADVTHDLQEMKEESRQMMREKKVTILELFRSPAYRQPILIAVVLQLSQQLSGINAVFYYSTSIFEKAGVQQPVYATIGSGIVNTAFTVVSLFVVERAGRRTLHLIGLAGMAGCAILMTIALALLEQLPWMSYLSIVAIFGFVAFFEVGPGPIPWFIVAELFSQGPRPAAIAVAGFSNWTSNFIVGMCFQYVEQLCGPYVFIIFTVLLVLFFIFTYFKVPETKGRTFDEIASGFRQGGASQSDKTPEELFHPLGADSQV

The target of assay [2] is Hexose transporter 1 (Plasmodium falciparum) (UniProt O97467). Description: ST_JUDE_LEISH: Cytotoxicity at 2uM final concentration against transgenic Leishmania Mexicana promastigotes LmPfHT that are glucose transport deficient and complemented with the Plasmodium falciparum hexose transporter. Activity is measured by DNA content using SYBR green in vitro.
Assay [3] deals with Glucose transporter (Leishmania mexicana) (UniProt O61059). Description: ST_JUDE_LEISH: Cytotoxicity at 2uM final concentration against transgenic Leishmania Mexicana promastigotes LmGT2 that are glucose transport deficient and complemented with the L. Mexicana glucose transporter 2. Activity is measured by DNA content using SYBR green in vitro.

Turning to `COc1ccc(F)cc1-c1cccc(CNC2CCN(CC3Cn4c(=O)ccc5ccc(F)c3c54)CC2)c1` (stereo not given), the inhibition was 10.1% in assay [1], 14.3% in assay [2] and 18.8% in assay [3].

Regarding `CC/N=C(/NCCCCCCN/C(=N/CC)NCc1ccccc1)NCc1ccccc1`, the values for the inhibition in assay [1], in assay [2] and in assay [3] were 0.49%, -0.55% and -2.09%, respectively.

As for `NC(=O)c1cc2nc(NC3CCC3)nc(Nc3cccc4[nH]ncc34)c2[nH]1`, the inhibition in assay [1] was -0.69%; in assay [2] it was -0.16%; in assay [3], -1.17%.

For the molecule `O=C(NC1CCN(Cc2ccccc2)CC1)c1cc(-c2ccncc2)nc2ccc(Cl)cc12`, the inhibition in assay [1] was 4.96%; in assay [2], 3.26%; in assay [3] it was 0.14%.

With `CC(O)CNc1nc2ccccc2n1CC(=O)Nc1cccc(C(=O)Nc2cccc(C(F)(F)F)c2)c1` (stereo not given), the inhibition turned out to be 1.41% in assay [1], 1.81% in assay [2] and 4.48% in assay [3].

As to `Clc1ccccc1CN1CCC(NCc2cccc(-n3ccnc3)c2)CC1`, the inhibition in assay [1] is 2.64%; in assay [2], -1.07%; in assay [3], 1.16%.

As for `CC1CN(c2cnn(C/C=C/c3ccc(NC(=O)c4ccc(Cl)cc4)cc3)c(=O)c2Cl)CC(C)N1` (stereo not given), the inhibition in assay [1] was -0.22%; in assay [2], -0.3%; in assay [3] it was -1.49%.

With `Cc1c(O)cccc1Nc1ccnc2ccc(C(F)(F)F)cc12`, the inhibition in assay [1] is -0.14%; in assay [2] it was 0.25%; in assay [3], -1.33%.

For the molecule `COc1cccc(CN2CCC(N3CCc4cc(NC(=O)c5cc(C)on5)ccc43)C2)c1OC` (stereo not given), the inhibition in assay [1] worked out at 1.63%; in assay [2] it was 5.08%; in assay [3] it was 4.28%.

With `Cc1nc(C)c(-c2ccc(Oc3ccc(Cl)c(Cl)c3)cc2)c(O)c1Cl`, the inhibition came to 1.91% in assay [1], 1.63% in assay [2] and 2.1% in assay [3].

As for `Oc1ccc(-c2nc3c4cc(I)ccc4c4ccc(I)cc4c3[nH]2)cc1`, the inhibition in assay [1] was 2.27%; in assay [2] it was -1.87%; in assay [3], -2.11%.

As to `CCCCCN1CCCC(NS(=O)(=O)c2ccc(C(=O)Nc3cccc(C(F)(F)F)c3)cc2)C1` (stereo not given), the inhibition was 1.16% in assay [1], 2.32% in assay [2] and 0.39% in assay [3].

Turning to `COc1ccc(COc2c(OC)cc(Cc3cnc(N)nc3N)cc2OC)cc1`, the inhibition in assay [1] came out at 5.65%; in assay [2], 5.76%; in assay [3], 6.57%.

Take `CC(C)(Oc1ccc(Cl)cc1)C(=O)NCCC1CCN(CCCCCNC(=O)/C=C/c2ccc(Cl)c(Cl)c2)CC1`: the inhibition was 6.53% in assay [1], 7.08% in assay [2] and 2.35% in assay [3].

Take `Oc1cc(Nc2ccnc3cc(-c4cccc(CN5CCCCC5)c4)ccc23)c(F)cc1Cl`: the inhibition in assay [1] came to 3.41%; in assay [2], 2.51%; in assay [3], 2.54%.

For `Cc1cc(N[C@@H](Cc2ccccc2)C(=O)Nc2ccccc2)nc(Nc2ccccc2)n1`, the inhibition in assay [1] is 5.97%; in assay [2], 5.91%; in assay [3], -0.05%.

Regarding `Cc1ccc(/C=C/C(=O)N2CCC(CCN3CCC(c4c[nH]c5ccccc45)CC3)CC2)cc1C`, the results for the inhibition in assay [1], in assay [2] and in assay [3] were 1.87%, 1.19% and 6.17%, respectively.

On to `COc1ccc2nccc([C@@H](O)CN3CCC(NCc4cc5oc(=O)n(C)c5cc4F)CC3)c2c1`, for which the results for the inhibition in assay [1], in assay [2] and in assay [3] were 0.9%, 0.07% and 0.86%, respectively.

`Nc1nc(N)c2c(n1)CCc1cc(Br)ccc1-2`: the inhibition in assay [1] is 1.65%; in assay [2] it was 4.52%; in assay [3], 2.4%.

Consider `COc1cc2nc(N(C)Cc3cccc(I)c3)nc(N)c2cc1OC`, for which the figures for the inhibition in assay [1], in assay [2] and in assay [3] were 4.75%, 7.24% and 1.56%, respectively.

As for `Cc1ccccc1C1CCN(C2CCC(NC(=O)/C=C/c3ccc(C(F)(F)F)cc3F)CC2)CC1` (stereo not given), the inhibition amounted to 1.85% in assay [1], 0.43% in assay [2] and 0.34% in assay [3].

Turning to `OCCN1CCN(c2nc(Nc3cccc(F)c3)c3cnn(-c4ccccc4)c3n2)CC1`, the inhibition in assay [1] is 3.91%; in assay [2], 0.94%; in assay [3], -2.4%.

For `Cc1ccc(CN2CCCN(Cc3cccc(NC(=O)c4ccc(Cl)c(Cl)c4)c3)CC2)cc1`, the inhibition in assay [1] was -1.13%; in assay [2], -2.91%; in assay [3], -0.82%.

`Cc1cc(O)c(CN(C)Cc2ccc3c(c2)OCCO3)cc1C(C)C`: the inhibition worked out at 4.86% in assay [1], 5.38% in assay [2] and 2.54% in assay [3].

For `COc1ccc(-c2nc(NCc3ccccc3)c3cc(OC)c(OC)cc3n2)cc1`, the inhibition in assay [1] came out at 10.8%; in assay [2], 12.1%; in assay [3] it was 4.38%.

With `O=C(Nc1ccc(Cl)cc1)NC1CCN(CCCCCNC(=O)C2CC2c2ccc(Cl)c(Cl)c2)CC1` (stereo not given), the inhibition in assay [1] worked out at 9.93%; in assay [2], 9.43%; in assay [3], 7.34%.

For the molecule `N#Cc1ccc(-c2nc(CO)c(C(=O)NCCCCN3CCC(c4ccc5c(c4OCC(N)=O)CCCC5)CC3)s2)cc1`, the results for the inhibition in assay [1], in assay [2] and in assay [3] were 1.02%, -1.06% and 1.74%, respectively.

On to `COc1ccccc1/C=C/C(=O)N(C)C1CCN(CCCCCNC(=O)/C=C/c2ccc(Cl)c(Cl)c2)C1` (stereo not given), for which the results for the inhibition in assay [1], in assay [2] and in assay [3] were 1.67%, 1.04% and 0.34%, respectively.

In the case of `CC(C)(C)c1ccc(Cc2cccc3nc(N)nc(N)c23)cc1`, the figures for the inhibition in assay [1], in assay [2] and in assay [3] were 21%, 16.4% and 11.4%, respectively.

In the case of `Cc1ccc(C(=O)Nc2cc(C(F)(F)F)cc(C(F)(F)F)c2)cc1[N+](=O)[O-]`, the values for the inhibition in assay [1], in assay [2] and in assay [3] were 9.19%, 12.4% and 7.77%, respectively.

Regarding `N#Cc1ccc2c(c1)CCN(CCC1CCC(NC(=O)c3cc4cccc(Cl)c4[nH]3)CC1)CC2` (stereo not given), the inhibition in assay [1] turned out to be 15.5%; in assay [2] it was 11.7%; in assay [3] it was 9.05%.

As to `N=C(N)NN=CC(=O)Nc1ccc(Cl)cc1`, the figures for the inhibition in assay [1], in assay [2] and in assay [3] were 7.68%, 11.3% and 8.24%, respectively.

As to `CN(C)CCCOc1cccc(NC(=O)Nc2ccc(Cl)c(Cl)c2)c1`, the figures for the inhibition in assay [1], in assay [2] and in assay [3] were -1.47%, -0.6% and -1.24%, respectively.

Turning to `c1ccc(Oc2ccc(Nc3ccnc4ccc(-c5ccccn5)cc34)cc2)cc1`, the inhibition is 2.62% in assay [1], 4.16% in assay [2] and 3.02% in assay [3].

With `O=C(NCCCCN1CCC(c2ccc([N+](=O)[O-])cc2)CC1)c1ccc(NC(=O)c2ccc(Cl)cc2)cc1`, the inhibition came to 4.18% in assay [1], 1.35% in assay [2] and 4.06% in assay [3].
